# “And” between values parts separate entries of the source, which are not always exact repeats. Equal entries are not always repeated. Compounds without any hit were thinned out: in the full panel of roughly 83,000, 20% have a hit.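 Assay: single dose, 48 h. Readout: percent growth (0 = no net growth; negative = cell death). Active: <10.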 A number with no mark means an inactive call. The source made the active and inactive calls.
# System: HL-60(TB) leukemia
# Assay: NCI-60 one-dose screen, 48 h (100 = growth as untreated, 0 = no growth, -100 = all killed)
# Details: 10 µM unless noted
row,Compound,growth
1,Cc1ccc2nc3ccccc3c(NCc3ccccc3)c2c1,40.6%
2,C=CCOc1ccc2c(c1)CC=C1[C@@H]2CC[C@]2(C)C(=O)/C(=N/O)C[C@@H]12,22.7%
3,c1ncc2[nH]cnc2n1,54.2%
4,Cn1cnc([N+](=O)[O-])c1Sc1ncn[nH]1,105%
5,O=C(CSc1nnc2n1S(=O)(=O)c1ccccc1N2c1ccccc1)Nc1nc2ccc(F)cc2s1,106%
6,O=C1CCCN1c1cccc2cccnc12,101%
7,O=C(OCc1ccccc1)c1ccccc1,132% and 98.4%
8,Cc1cccc(NC(=O)N/C(N)=N/c2nc(C)c(C)s2)c1,19.5%
9,CCN(CC)CCCNc1cccc2c(SCc3ccccc3)ccnc12,-67.5% (active)
10,CCOC(=O)C(CCC#N)(CCC#N)C(=O)OCC,103%
11,O=C(O)c1ccc(-n2cc(CNc3ccc(Oc4ccccc4)cc3)c(-c3ccccc3)n2)cc1,92.5%
12,O=c1c2cccc3c(Nc4ccc(F)cc4)ccc(c32)c2nc3ccccc3n12,124%
13,O=c1[nH]c(=O)n(C2OC(CO)C(O)C2O)cc1I (configuration not stated),77.5% and 86.6%
14,CC(=O)Nc1cccc2cc(O)ccc12,114% and 76.6% and 104%
15,Nc1ncncc1-c1ccc(F)cc1,103%
16,CCNc1nnnn1CC,111%
17,O=C(CO)C(O)C(O)C(O)C(O)CO (configuration not stated),101% and 102%

# From PubChem BioAssay (NCI)
